From PubChem BioAssay AID1159580 (chemical genetic matrix, 2015)
In all, about 5,500 compounds went through this assay and about 2,000 (36%) were called active. Roughly 18% stayed inconclusive and do not appear here. Rule as the data show it: active = normalized growth mostly below about 0.91 (no sharp cut-off); inconclusive = no clear call, values can overlap the other calls; inactive = mostly above about 0.92. The list shows a part of the results.

Assay: chemical genetic growth profiling, strain panel (AID 1159580);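 also: tested at 20 µM; growth read once vehicle control cultures reached saturation at 30 °C; 1 = growth at the plate median or of vehicle wells; lower values mean less growth of the strain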
Settings: S. cerevisiae deletion strains, growth OD
[1] = locus YAL040C, strain CLN3, active compounds read low
[2] = locus YER002W, strain NOP16, active compounds read low
[3] = locus YGR229C, strain SMI1, active compounds read low
[4] = locus YNL175C, strain NOP13, active compounds read low
[5] = locus YNL197C, strain WHI3, active compounds read low
[6] = locus YNL224C, strain SQS1, active compounds read low
[7] = locus YOR083W, strain WHI5 (second series), active compounds read low

Measured: normalized growth

C=CCc1ccccc1OCC(O)CN[C@]1(C)CCC[C@H](C(C)(C)NC(=O)CBr)C1 (stereo partly specified)
inactive: [1] 1.01 | [2] 1.02 | [3] 1.01 | [4] 1.08 | [5] 1.03 | [6] 1.02 | [7] 1.09

CC1(NCC(O)COc2cccc3[nH]ccc23)CCC(C(C)(C)NC(=O)CBr)CC1 (stereo unspecified)
inactive: [1] 1.04 | locus YCL061C, strain MRC1 (second series), active compounds read low 0.993 | locus YDR363W, strain ESC2, active compounds read low 1.03 | [2] 1.03 | locus YGR078C, strain PAC10, active compounds read low 1 | [3] 0.997 | locus YMR307W, strain GAS1, active compounds read low 0.99 | [4] 1.02 | [5] 1.02 | [6] 1.06 | locus YNL322C, strain KRE1, active compounds read low 0.973 | [7] 1.02 | locus YPL055C, strain LGE1, active compounds read low 0.968 | locus YPL241C, strain CIN2, active compounds read low 1
